# Laboratory results as given in PubChem BioAssay AID1240 (Sanford-Burnham Center for Chemical Genomics, 2008).
# Where “and” joins values, the source holds several entries; their conditions need not be identical. Equal entries are not always repeated. Screen size: about 50,000 compounds; about 800 (1.6%) showed an effect of 50% or more. Only a selection was taken, and strong results are over-represented in it overall.
# Molecular target: Bcl-2-like protein 10 (Homo sapiens) (UniProt Q9HD36)
# Assay: TR3 peptide-Bcl-B binding displacers, biochemical primary FP assay, phenotype converters (AID 1240);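 note: 0% = Bcl-B with tracer peptide and DMSO and 100% = tracer peptide lacking Bcl-B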
# Conditions: GST-Bcl-B / FITC-TR3 peptide fluorescence polarization; stronger effect = higher value; compound at 3.75 mg/L
# Sequence of Bcl-2-like protein 10 (Homo sapiens) (Q9HD36 whole entry, looked up): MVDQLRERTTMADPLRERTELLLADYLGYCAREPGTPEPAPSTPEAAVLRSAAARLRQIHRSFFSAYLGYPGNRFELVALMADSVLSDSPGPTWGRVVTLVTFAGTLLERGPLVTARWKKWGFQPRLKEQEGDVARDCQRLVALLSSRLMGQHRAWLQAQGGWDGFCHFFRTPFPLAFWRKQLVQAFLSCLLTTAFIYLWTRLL
row,SMILES,displacement
1,O/N=C1/C(=C/c2ccccc2)N2CCC1CC2,10.6%
2,O=C1NC(=O)N(c2ccccc2Cl)C(=O)C1=Cc1ccccc1,12.8%
3,CN1C(=O)NC(=O)/C(=C/c2ccc(-c3ccccc3[N+](=O)[O-])o2)C1=O,35.6%
4,CC(C)c1ccc(N2C(=O)CC(=O)NC2=O)cc1,-5.9%
5,Cc1cc(C)cc(-n2c(C)cc(C=C3C(=O)NC(=O)NC3=O)c2C)c1,13.1%
6,CCC(C)N1CCN(C(=O)COc2ccc(Cl)cc2)CC1 (centres undefined),9.2%
7,CN1C(=O)C(=Cc2cccc(OCCOc3ccc([N+](=O)[O-])cc3)c2)C(=O)N(C)C1=O,6.4%
8,O=[N+]([O-])N=C1NC(OCc2ccccc2)C(OCc2ccccc2)N1 (centres undefined),1.4%
9,O=C1NC(=O)C(=Cc2ccc(N3CCOCC3)cc2)C(=O)N1,78.9%
10,CN1C(=O)C(=Cc2ccccc2Cl)C(=O)N(C)C1=O,-0.3%
11,O=c1c2ccccc2nc(-c2cccs2)n1-c1ccccn1,19.3%
12,COC(=O)COc1ccc(/C=C2\C(=O)NC(=S)N(c3ccc(C)cc3)C2=O)cc1OC,-13.5%
13,O=C1NC(=O)C(=Cc2ccc(-c3ccc([N+](=O)[O-])cc3Cl)o2)C(=O)N1,66.8%
14,O=C1C(=Cc2ccc(-c3ccccc3[N+](=O)[O-])o2)C(=O)N(c2ccccc2)C(=S)N1c1ccccc1,16.4%
15,COc1ccccc1CN1CCN(Cc2ccccc2F)CC1,-5.2%
16,CCNc1cc2oc(=O)cc(C(F)(F)F)c2cc1C,105%
17,O=c1[nH]c2ccccc2c(=O)n1-c1ccccc1,-12.7%
18,O=C(Cc1ccccc1)N1CCN(Cc2cccnc2)CC1,9.9%
19,Cc1ccccc1-n1c(CN2C(=O)c3ccccc3C2=O)nc2ccccc2c1=O,-9.6%
20,CCOc1cc(C)cc2oc(=O)c3c(c12)CCC3,-1.5%
21,Cc1cc([N+](=O)[O-])ccc1-c1ccc(/C=C2/C(=O)NC(=O)N(C)C2=O)o1,11.4%
22,O=c1[nH]c(=O)n(-c2ccccc2)c(O)c1N=Nc1ccc(Br)cc1,120%
23,O=C1Nc2ccccc2/C1=C/c1nc2ccc(I)cc2c(=O)n1-c1ccccc1,4.5%
24,O=C1c2ccccc2-c2onc3c(Br)cc(N4CC4)c1c23,178%
25,COc1ccc(N2C(=O)NC(=O)/C(=C/c3ccc(SC)cc3)C2=O)cc1,-9.4%

row,SMILES,displacement
1,Cn1cc(/C=C2\C(=O)NC(=O)N(Cc3ccccc3)C2=O)c2ccccc21,99.3%
2,Cc1ccc(/C=C2/C(=O)NC(=O)N(c3ccc(Cl)cc3)C2=O)o1,36.2%
3,CN1C(=O)NC(=O)/C(=C\c2cc3c(cc2Cl)OCO3)C1=O,0.4%
4,Cc1ccc(NC(=O)C2C(C)(C)C2(C)C)cc1C,6.9%
5,C=CCn1cc(C=C2C(=O)NC(=O)NC2=O)c2ccccc21,16.3%
6,CSc1nc2ccccc2c(=O)n1-c1cccc(C)c1,-6.2%
7,COc1cccc(-n2c(/C=C/c3ccc(O)c(O)c3)nc3ccccc3c2=O)c1,27.7%
8,COc1cc(C=C2C(=O)N(C)C(=O)N(C)C2=O)ccc1OCCOc1ccccc1,54.3%
9,O=C(Cn1c[n+]([N-][N+](=O)[O-])cn1)N1CCN(C(=O)Cn2c[n+]([N-][N+](=O)[O-])cn2)CC1,15%
10,O=[N+]([O-])/C=C/c1ccccc1OCc1ccc(Cl)cc1Cl,4.5%
11,COc1ccccc1-n1c(/C=C/c2ccc(O)cc2)nc2ccccc2c1=O,119%
12,COc1ccc(C=C2C(=O)NC(=S)NC2=O)cc1OCc1ccccc1Cl,8.2%
13,Cc1ccc(-n2c(/C=C/c3ccc(O)c(O)c3)nc3ccccc3c2=O)cc1,54.7%
14,COc1ccccc1OCCn1cc(C=C2C(=O)NC(=O)NC2=O)c2ccccc21,38.7%
15,Cc1ccc(-c2nc3ccccc3c(=O)n2-c2nccs2)cc1,-0.6%
16,CC(C(=O)c1ccc(Cl)cc1Cl)n1cncn1 (centres undefined),-2.3%
17,COc1cccc(N2C(=O)CC(=O)NC2=O)c1,-8.2%
18,Cc1ccccc1-n1c(=S)[nH]c2ccccc2c1=O,-11% and -8.7%
19,CCOc1ccc(N2C(=O)/C(=C/c3cc(Cl)ccc3O)C(=O)NC2=S)cc1,0.4%
20,Cc1ccc(N2C(=O)NC(=O)/C(=C\c3ccccc3OCc3ccc(C(=O)O)cc3)C2=O)cc1,-9.2%
21,Cc1nc2ccccc2c(=O)n1-c1ccc([N+](=O)[O-])cc1,11.9%
22,CN1C(=O)NC(=O)/C(=C\c2ccc(C(=O)O)cc2)C1=O,1.8%
23,CCn1cc(C=C2C(=O)NC(=O)NC2=O)c2ccccc21,12.6%
24,COC(=O)C1C2C(=O)N(c3ccc([N+](=O)[O-])cc3)C(=O)C12c1ccc(C)cc1 (centres undefined),-32.2%
25,Cc1ccc(N2C(=O)NC(=O)/C(=C\C=C\c3ccccc3)C2=O)cc1,21.4%

row,SMILES,displacement
1,C=CCN1C(=O)NC(=O)/C(=C/c2ccc(-c3cc([N+](=O)[O-])ccc3Cl)o2)C1=O,84.3%
2,COc1ccc(-c2ccc(C=C3C(=O)NC(=S)NC3=O)o2)c([N+](=O)[O-])c1,34.1%
3,CCc1ccccc1N1C(=O)NC(=O)/C(=C\c2cc(C)n(C)c2C)C1=O,87.7%
4,COc1ccc(CN2C(=O)NC(=O)/C(=C\c3ccoc3)C2=O)cc1,-114%
5,Cc1ccc(N2C(=O)CC(=O)NC2=S)cc1,5.6%
6,COC(=O)C(=O)/C(=C\c1ccc(-c2ccccc2[N+](=O)[O-])o1)C(=O)c1ccccc1,56.7%
7,O=C(Nc1ccc(Cl)c(-c2nc3ncccc3o2)c1)c1cccc(OCc2ccccc2)c1,-2.6%
8,COc1ccc(OCC(=O)Nc2ccc(Br)cc2C(=O)c2ccccc2)cc1,-8.4%
9,O=C(CF)NC(Nc1ccc(Br)cc1)C(Cl)(Cl)Cl (centres undefined),8.3%
10,O=C1NC(=S)N(c2ccc(Br)cc2)C(=O)/C1=C/c1ccc(-c2ccccc2C(=O)O)o1,19.2%
11,O=c1oc2ccccc2c2c1C(c1ccc(Cl)cc1)c1c(c3ccccc3oc1=O)O2,10.3%
12,O=C1NC(=O)N(c2ccc(Cl)cc2)C(=O)/C1=C\c1cc(Br)cc(Cl)c1O,4.8%
13,O=[N+]([O-])c1ccc(CNCCc2cccc(F)c2)cc1,2.2%
14,CCn1cc(C=C2C(=O)NC(=S)NC2=O)c2ccccc21,136%
15,CN1C(=O)C(=Cc2cn(Cc3ccc(F)cc3)c3ccccc23)C(=O)N(C)C1=O,138%
16,N#CC(C#N)=Cc1cccc2ccccc12,5.7%
17,Cc1ccc(N2C(=O)NC(=O)/C(=C\c3cn(CC(=O)O)c4ccccc34)C2=O)cc1,183%
18,CCCCn1c(=O)c(C(=O)Nc2ccc(I)cc2)c(O)c2ccccc21,7.1%
19,Cc1nc2ccc(I)cc2c(=O)n1-c1ccc([N+](=O)[O-])cc1Cl,13%
20,O=C(N/N=C1/CN2CCC1CC2)c1ccc(O)cc1,17.8%
21,COc1ccccc1-n1c(/C=C/c2ccccc2O)nc2ccccc2c1=O,-6%
22,O=c1c2ccccc2nc(/C=C/c2ccc(O)c(O)c2)n1-c1ccccc1,1.9%
23,O=C1NC(=S)NC(=O)C1=Cc1ccc(-c2ccc([N+](=O)[O-])cc2Br)o1,29%
24,COc1cccc(-n2c(/C=C/c3ccco3)nc3ccccc3c2=O)c1,106%
25,Cc1cc(C=C2C(=O)NC(=S)NC2=O)c(C)n1C,6.6%

row,SMILES,displacement
1,C(=NCCCN1CCOCC1)c1c[nH]c2ccccc12,2.6%
2,CN(C)c1ccc(/C=C2\C(=O)NC(=O)N(c3ccccc3Cl)C2=O)cc1,9.7%
3,COc1cccc(/C=C2/C(=O)NC(=O)N(c3cccc(C)c3)C2=O)c1O,3.1%
4,Cc1cc(C)cc(N2C(=O)NC(=O)/C(=C\c3cc(C)n(C)c3C)C2=O)c1,90.5%
5,COc1ccc(N2C(=O)NC(=O)/C(=C/c3cc4c(cc3Cl)OCO4)C2=O)cc1,81.5%
6,O=c1[nH]c(=O)n(Cc2ccccc2)c(O)c1C=C1C=Nc2ccccc21,8.6%
7,COc1ccc(Br)cc1CN1CCN(C(=O)COc2ccccc2)CC1,2.5%
8,Cc1nc2cc([N+](=O)[O-])ccc2c(=O)n1-c1ccc(Cl)cc1,71.3%
9,O=Cc1cn(Cc2ccc(Br)cc2)c2ccccc12,0.2%
10,Cc1cc(/C=C2\C(=O)NC(=O)N(C)C2=O)c(C)n1-c1ccc2c(c1)OCO2,107%
11,COc1ccc(CN2CCN(Cc3cc(Br)ccc3O)CC2)cc1,13.1%
12,Cc1cc(C=C2C(=O)NC(=O)NC2=O)c(C)n1C,2.4%
13,COc1ccccc1-n1c(/C=C/c2ccc(O)c(O)c2)nc2ccccc2c1=O,-24.6%
14,Cc1cc(Cl)ccc1OCC(=O)N1CCN(C)CC1,-6.7%
15,O=C1c2ccccc2NC(c2ccccc2F)N1c1ccccc1 (centres undefined),-0.3%
16,CN1C(=O)NC(=O)/C(=C/c2ccc(-c3ccc([N+](=O)[O-])cc3)o2)C1=O,3.6%
17,COC(=O)N1[C@H](c2ccccc2)[C@@H]1c1ccccc1,11.9%
18,COc1ccc(OC)c(N2C(=O)CC(=O)NC2=O)c1,-5.1%
19,Cc1cc(-c2ccc(C=C3C(=O)NC(=O)NC3=O)o2)ccc1[N+](=O)[O-],13.1%
20,O=C1NC(=O)N(Cc2ccccc2)C(=O)/C1=C\C=C\c1ccco1,11.3%
21,COc1cc(OC)c(OC)cc1CN1CCN(C(=O)COc2ccccc2)CC1,-13.1%
22,C=CCc1cc(/C=C2\C(=O)NC(=O)N(c3cc(C)cc(C)c3)C2=O)cc(OC)c1O,-5.3%
23,CN1C(=O)NC(=O)/C(=C/c2ccc(I)o2)C1=O,9.2%
24,Cc1cc(C)cc(N2C(=O)NC(=O)/C(=C\C=C\c3ccccc3)C2=O)c1,42.9%
25,COc1ccc(N2C(=O)NC(=O)/C(=C/c3cn(CC(=O)Nc4ccccc4)c4ccccc34)C2=O)cc1,88.8%

row,SMILES,displacement
1,COc1ccccc1-n1c(/C=C/c2ccco2)nc2ccccc2c1=O,-36%
2,CN1C(=O)NC(=O)/C(=C/c2ccc(-c3ccc([N+](=O)[O-])cc3Br)o2)C1=O,-9.1%
3,Cc1ccc(-n2c(C)cc(/C=C3/C(=O)NC(=O)N(C)C3=O)c2C)cc1,-10.4%
4,CN1C(=O)NC(=O)/C(=C/c2cn(C)c3ccccc23)C1=O,108%
5,COc1ccc(OC)c(-n2c(O)c(C=C3C=Nc4ccccc43)c(=O)[nH]c2=O)c1,118%
6,CN1C(=O)C(=Cc2ccc(-c3cc(C(=O)O)ccc3Cl)o2)C(=O)N(C)C1=O,-2.5%
7,CN=C(C)c1c(O)n(C)c(=S)n(C)c1=O,8.8%
8,Cc1ccc(-n2c(/C=C3/C(=O)Nc4ccc(Br)cc43)nc3ccccc3c2=O)cc1,4.3%
9,CN1C(=O)NC(=O)/C(=C\c2ccc([N+](=O)[O-])o2)C1=O,17.3%
10,Cc1cc(/C=C2/C(=O)NC(=O)N(C)C2=O)c(C)n1-c1ccccc1,49.3%
11,COc1ccc(N2C(=O)NC(=O)/C(=C/c3ccc(-c4cccc(Cl)c4)o3)C2=O)cc1,69%
12,Cc1cc([N+](=O)[O-])c(C)cc1-c1ccc(C=C2C(=O)NC(=O)NC2=O)o1,8.4%
13,O=C(Nc1ccc(Br)cc1C(=O)c1ccccc1)c1ccc(F)cc1,8.4%
14,C=CCOc1ccc(/C=C2\C(=O)NC(=O)N(CC=C)C2=O)cc1OC,10.9%
15,O=C(ON1CC1(C(F)(F)F)C(F)(F)F)c1ccccc1 (centres undefined),3.2%
16,O=Cc1cn(Cc2cccc3ccccc23)c2ccccc12,-2.4%
17,O=C(Cn1c[n+]([N-][N+](=O)[O-])cn1)Nc1ccc(NC(=O)Cn2c[n+]([N-][N+](=O)[O-])cn2)cc1,59.6%
18,O=C(O)Cn1cc(/C=C2\C(=O)NC(=O)N(c3ccc(Cl)cc3)C2=O)c2ccccc21,-16.9%
19,O=c1c2ccccc2nc(-c2ccccc2F)n1-c1cccc(Cl)c1,-2.3%
20,COc1cccc(CN2CCNCC2)c1OC,15.6%
21,CCOC(=O)c1ccc2c(c1)n(Cc1ccccc1)c(C)[n+]2CC,-14.9%
22,CCOc1ccc(N2C(=O)NC(=O)/C(=C\c3ccc(C)o3)C2=O)cc1,11.6%
23,Nc1ccc(Br)cc1C(=O)c1ccc(Cl)cc1Cl,10%
24,CN1C(=O)NC(=O)/C(=C/c2ccc(-c3cccc([N+](=O)[O-])c3)o2)C1=O,-20.5%
